In PubChem BioAssay (NCATS):
“And” between values parts separate entries of the source, which are not always exact repeats. Identical values can stand only once. Inconclusive results are not listed. The source made the active and inactive calls. Calls follow the shape of the dose curve; as a rule, active = well fitted curve in the direction sought with a large enough effect; inconclusive = small, poorly fitted or top-dose-only effect, or another doubt; inactive = no such curve, though single readings can be large; an effect the other way counts as inactive or inconclusive.

Key:
[1] = biological target: Cellular tumor antigen p53 (Homo sapiens) (UniProt P04637); assay: Primary qHTS for small molecule compounds that upregulate eGFP-tagged delta133p53alpha (in N-terminal) cells. (AID 2060322); conditions: NCI-H358 eGFP-delta133p53alpha fluorescence, 24 h; activation: hits give high values; also: nearly all actives have a fitted effect of over 75% in size; also: potency is read from the fitted curve at half-maximal effect;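 as to activation: cells pre-induced with doxycycline then dosed without doxycycline; series mostly up to about 56 µM; 0% = DMSO vehicle and 100% = reference activator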
Cellular tumor antigen p53 (Homo sapiens), sequence (P04637 whole entry, looked up): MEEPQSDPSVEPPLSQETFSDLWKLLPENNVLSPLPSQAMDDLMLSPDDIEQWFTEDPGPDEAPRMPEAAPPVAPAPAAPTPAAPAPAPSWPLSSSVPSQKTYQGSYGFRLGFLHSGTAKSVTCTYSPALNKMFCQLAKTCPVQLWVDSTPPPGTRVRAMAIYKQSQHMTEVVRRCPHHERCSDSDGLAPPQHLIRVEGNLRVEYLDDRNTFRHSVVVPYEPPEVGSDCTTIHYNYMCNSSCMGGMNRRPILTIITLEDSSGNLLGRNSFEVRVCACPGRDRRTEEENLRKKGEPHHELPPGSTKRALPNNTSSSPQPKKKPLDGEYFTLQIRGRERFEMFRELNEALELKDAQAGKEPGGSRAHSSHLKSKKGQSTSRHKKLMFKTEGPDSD
Summary of the method: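 NCI-H358 cells pre-induced 24 h with 10 ng/ml doxycycline for eGFP-delta133p53alpha, plated dox-free and exposed 24 h at 37C to titrated compounds. Fixed, Hoechst-stained; gated GFP peak intensity by laser scanning cytometry, normalized to DMSO (0%) and 57.5 uM 5-azacytidine (100%).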

[2] = biological target: Aldehyde dehydrogenase, mitochondrial (Homo sapiens) (UniProt P05091); assay: qHTS for Inhibitors of the Aldehyde Dehydrogenase Family (ALDH2) Primary screen (AID 2061308);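 also: plate controls were vehicle for no effect and reference inhibitor for full effect; nearly all actives have a fitted effect of over 55% in size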
[3] = biological target: Retinaldehyde dehydrogenase 3 (Homo sapiens) (UniProt P47895); assay: qHTS for Inhibitors of the Aldehyde Dehydrogenase Family (ALDH1A3) Validation screen (AID 2061312); also: % is scaled to controls: 0 for no effect and ±100 for the full control effect; nearly all actives have a fitted effect of over 45% in size
[4] = biological target: Retinaldehyde dehydrogenase 3 (Homo sapiens) (UniProt P47895); assay: qHTS for Inhibitors of the Aldehyde Dehydrogenase Family (ALDH1A3) Primary screen (AID 2061315);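 also: plate controls were DMSO vehicle for no effect and reference inhibitor for full effect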
[5] = BET inhibitor-based combinations targeting novel dependencies in MECOM-rearranged (r) AML: SET-2 cell line (AID 2202231); conditions: SET-2 AML cells viability, CellTiter-Glo luminescence, 48 h; viability: hits give low values, concentration not given here; also: nearly all actives have a fitted effect of over 35% in size; also: potency is read from the fitted curve at half-maximal effect;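 as to viability: plate controls were DMSO treated cells for no effect and wells without cells for full effect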
Summary of the method: (§1)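 Luminescent ATP readout (CellTiter-Glo) after 48 hr drug exposure gives viability. Curves span 11 concentrations and are normalized to DMSO and empty wells. Activity is reported as area under the curve and its Z-transform within each cell line.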

[6] = BET inhibitor-based combinations targeting novel dependencies in MECOM-rearranged (r) AML: OCI-AML3 cell line (AID 2202232); conditions: Potency: OCI-AML3 viability; also: nearly all actives have a fitted effect of over 35% in size; also: potency is read from the fitted curve at half-maximal effect;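 as to viability (% of control): series mostly up to about 46 µM; plate controls were DMSO vehicle wells for no effect and wells without cells for full effect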
Summary of the method: as §1

[7] = BET inhibitor-based combinations targeting novel dependencies in MECOM-rearranged (r) AML: MV-4-11 cell line (AID 2202233); also: nearly all actives have a fitted effect of over 45% in size; also: potency is read from the fitted curve at half-maximal effect;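 as to viability, % of control: plate controls were DMSO for no effect and blank wells for full effect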
Summary of the method: (§2)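 Luminescent ATP readout (CellTiter-Glo, 15 min at room temperature) after 48 hr drug exposure gave viability. Dose-response curves, normalized to DMSO and empty-well controls, were summarized as area under the curve and its mean-centred Z-score.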

[8] = BET inhibitor-based combinations targeting novel dependencies in MECOM-rearranged (r) AML: HNT-34 cell line (AID 2202234); also: nearly all actives have a fitted effect of over 35% in size; also: potency is read from the fitted curve at half-maximal effect;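 as to viability (% of control): plate controls were vehicle wells for no effect and cell-free wells for full effect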
Summary of the method: as §2

[9] = BET inhibitor-based combinations targeting novel dependencies in MECOM-rearranged (r) AML: UCSD-AML1 cell line (AID 2202235); also: nearly all actives have a fitted effect of over 40% in size; also: potency is read from the fitted curve at half-maximal effect;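 as to viability (% of control): series mostly up to about 46 µM; plate controls were DMSO vehicle wells for no effect and blank wells for full effect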
Summary of the method: as §2

[10] = BET inhibitor-based combinations targeting novel dependencies in MECOM-rearranged (r) AML: AML-191 cell line (AID 2202236; also: nearly all actives have a fitted effect of over 35% in size; also: potency is read from the fitted curve at half-maximal effect;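 as to viability (% of control): plate controls were vehicle wells for no effect and wells without cells for full effect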)
Summary of the method: as §1

[11] = BET inhibitor-based combinations targeting novel dependencies in MECOM-rearranged (r) AML: AML-194 cell line (AID 2202237; also: nearly all actives have a fitted effect of over 40% in size; also: potency is read from the fitted curve at half-maximal effect;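 as to viability (% of control): plate controls were vehicle wells for no effect and wells without cells for full effect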)
Summary of the method: as §1

COc1ccc2nc3n[nH]c(C)c3c(NCCOCCO)c2c1
inactive: activation [1] 6.21% | Potency [2] | Potency [3] | Potency [4] | viability [5] 97% | Potency [6] | Potency [7] | Potency [8] | Potency [9] | Potency [10] | Potency [11]

COc1cc(-c2nn(C3CCC(N4CCN(C(C)=O)CC4)CC3)c3ncnc(N)c23)ccc1NC(=O)c1cc2ccccc2n1C (stereo not drawn)
inactive: activation [1] 17.1% | Potency [2] | Potency [3] | Potency [4]
active: Potency [5] 9340 nM | Potency [6] 7420 nM | Potency [7] 9340 nM | Potency [8] 2090 nM | Potency [10] 5900 nM | Potency [11] 4170 nM

CC(C)N(C[C@H]1O[C@@H](n2cnc3c(N)ncnc32)[C@H](O)[C@@H]1O)C1CC(CCc2nc3ccc(C(C)(C)C)cc3[nH]2)C1 (stereo partly drawn)
inactive: activation [1] 15.8% and 10% | Potency [2] | Potency [3] | Potency [4] | viability [5] 125% | Potency [6] | Potency [8] | Potency [9] | Potency [10] | Potency [11]
active: Potency [7] 6610 nM

CC[C@@]1(O)C(=O)OCc2c1cc1n(c2=O)Cc2cc3cc(O)ccc3nc2-1
active: Potency [1] 1.51 µM and 19.3 µM | Potency [5] 33.2 nM | Potency [6] 14.8 nM | Potency [7] 6.6 nM | Potency [8] 7.4 nM | Potency [9] 13.2 nM | Potency [11] 20.9 nM
inactive: Potency [2] | Potency [3] | Potency [4]

CC(C)C[C@@H](C(=O)N[C@@H](Cc1ccc(OCc2ccccc2)cc1)C(=O)NC(C)(C)C)N(C)Cc1ccc(C(C)(C)C)cc1
inactive: activation [1] -1.91% | Potency [2] | Potency [3] | Potency [4]

Cn1c(CNc2ccc(C(=N)N)cc2)nc2cc(C(=O)N(CCC(=O)O)c3ccccn3)ccc21
inactive: activation [1] 22.7% and -0.477% | Potency [2] | Potency [3] | Potency [4] | viability [5] 116% | viability (% of control) [6] 119% [at 0.315 µM] | viability, % of control [7] 133% [at 0.315 µM] | viability (% of control) [8] 104% [at 0.315 µM] | viability (% of control) [10] 101% [at 0.315 µM] | viability (% of control) [11] 118% [at 0.315 µM]

Clc1cccc(-n2nnnc2NCc2ccccc2Oc2ccccn2)c1Cl
inactive: activation [1] -7.52% and 10.5% | Potency [2] | Potency [3] | Potency [4] | viability [5] 103% | Potency [6] | Potency [7] | Potency [8] | Potency [9] | Potency [10] | Potency [11]

Cc1cccc(-c2nn3c(c2-c2ccnc4ccc(C(N)=O)cc24)CCC3)n1
inactive: activation [1] -7.16% | Potency [2] | Potency [3] | Potency [4] | viability [5] 108% | Potency [6] | Potency [7] | Potency [8] | Potency [9] | Potency [10] | Potency [11]

COC(=O)Nc1nc2ccc(C(=O)c3ccc(F)cc3)cc2[nH]1
active: Potency [5] 833 nM | Potency [6] 590 nM | Potency [7] 742 nM | Potency [8] 417 nM | Potency [9] 468 nM | Potency [10] 332 nM | Potency [11] 332 nM
inactive: activation [1] 8.15% and 21.5% | Potency [2] | Potency [3] | Potency [4]

CC(=O)Nc1ccc([C@H](C)C(=O)Nc2ncc(C(C)C)s2)cc1
active: Potency [1] 3.06 µM and 2.69 µM | Potency [5] 3320 nM | Potency [6] 7420 nM | Potency [7] 5250 nM | Potency [8] 3320 nM | Potency [9] 3320 nM | Potency [10] 1860 nM | Potency [11] 2950 nM
inactive: Potency [2] | Potency [3] | Potency [4]

C[C@H]1CN(C[C@H](Cc2ccccc2)C(=O)NCC(=O)O)CC[C@@]1(C)c1cccc(O)c1
inactive: activation [1] 7.64% | Potency [2] | Potency [3] | Potency [4] | viability [5] 120% | Potency [6] | Potency [7] | Potency [8] | Potency [9] | Potency [10]

CC(C)(C)c1cc(C(=O)O)c(NC(=O)Nc2ccc3[nH]ncc3c2)s1
active: Potency [7] 18600 nM
inactive: activation [1] 7.87% and -13.8% | Potency [2] | Potency [3] | Potency [4] | viability [5] 118% | Potency [6] | Potency [8] | Potency [9] | Potency [10] | Potency [11]

CC[C@@H](C)Nc1cc(C(=O)NC2CC3CCC(C2)N3c2ccc(C(=O)C3CC3)cn2)c(C)cc1C(N)=O (stereo partly drawn)
inactive: activation [1] -11% | Potency [2] | Potency [3] | Potency [4]
active: Potency [5] 132 nM | Potency [6] 166 nM | Potency [7] 66.1 nM | Potency [8] 148 nM | Potency [9] 263 nM | Potency [10] 209 nM | Potency [11] 118 nM

Cc1cc2c(s1)Nc1ccccc1N=C2N1CCN(C)CC1
inactive: activation [1] -5.86% and 20.9% and -11.5% | Potency [2] | Potency [3] | Potency [4] | viability [5] 111% | Potency [6] | Potency [7] | Potency [8] | Potency [9] | Potency [10] | Potency [11]
